Measured values published in PubChem BioAssay (NCATS).
Inconclusive results are not listed. Unmarked numbers belong to inactive results. Calls come from the whole dose curve; as a rule, active = well fitted inhibition curve with a large enough effect; inconclusive = small, poorly fitted or top-dose-only effect; inactive = flat fitted curve, though single readings scatter.

The compounds below were run against Aldehyde dehydrogenase, mitochondrial (Homo sapiens) (UniProt P05091) (assay: qHTS for Inhibitors of the Aldehyde Dehydrogenase Family (ALDH2) Primary screen (AID 2061308;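 note: plate controls were vehicle for no effect and reference inhibitor for full effect; nearly all actives have a fitted effect of over 55% in size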)). Details: ALDH2 enzyme inhibition qHTS, 1536-well; series mostly up to 56 µM; activity change, negative = inhibition: at the top concentration.

SMILES	activity change, negative = inhibition
Cc1ccccc1C(=O)N1CC/C(=N\OS(=O)(=O)O)c2ccc(Cl)cc21	-0.466%
O=C(/C=C/c1ccc(O)cc1)N[C@@H](Cc1ccc(O)cc1)C(=O)O	6.46%
CC(=O)/C=C/C1(O)C(C)(C)CC(O)CC1(C)O (stereo not given)	2.58%
CC1CCC2C(C(=O)O)=CC3CC(C)(C)CC132 (stereo not given)	-10.3%
NC(=O)C(O[C@@H]1O[C@H](CO[C@@H]2O[C@H](CO)[C@@H](O)[C@H](O)[C@H]2O)[C@@H](O)[C@H](O)[C@H]1O)c1ccccc1 (stereo not given in full)	0.393% [at 28 µM]
O=C(Cc1ccccc1)OC[C@H]1O[C@H](O[C@H]2O[C@H](CO)[C@@H](O)[C@H](O)[C@H]2O)[C@H](O)[C@@H](O)[C@@H]1O	0.752% [at 28 µM]
C=C1C(=O)OC2/C=C(\CO)CC/C=C(\C=O)CC(OC(=O)CC(C)C)C12 (stereo not given)	9.42%
O=C(/C=C/c1ccc(O)cc1)OCC1=CC2OC(=O)C3=CO[C@@H](O[C@@H]4O[C@H](CO)[C@@H](O)[C@H](O)[C@H]4O)[C@H]1[C@@H]32 (stereo not given in full)	17.2% [at 28 µM]
C=C[C@](C)(O)CC[C@H]1C(C)=CC(=O)[C@H]2C(C)(C)CCC[C@]12C	-4.27%
CC(=O)OC1C(c2ccccc2)CCC(c2ccccc2)C1OC(C)=O (stereo not given)	5.91%
C[C@@H]1O[C@@H](O[C@H]2[C@H](O[C@H]3[C@H](O[C@H]4CC[C@@]5(C)C(CC[C@]6(C)C5CC=C5[C@@H]7CC(C)(C)C[C@@H](O)[C@]7(C)CC[C@]56C)[C@@]4(C)CO)O[C@H](C(=O)O)[C@@H](O)[C@@H]3O)O[C@H](C(=O)O)[C@H](O)[C@@H]2O)[C@H](O)[C@H](O)[C@H]1O (stereo not given in full)	0.759% [at 16.9 µM]
C[C@H]1CC[C@@]2(OC1)O[C@H]1CC3C4CC=C5C[C@H](O)C[C@@H](O[C@@H]6O[C@@H](C)[C@H](O)[C@@H](O)[C@H]6O[C@@H]6O[C@@H](C)[C@H](O)[C@@H](O)[C@H]6O)[C@]5(C)C4CC[C@]3(C)[C@H]1[C@@H]2C (stereo not given in full)	-7.5% [at 16.9 µM]
C/C=C(\C)C(=O)OC1C=C(C)CC(OC(=O)c2ccc(O)cc2)C2C1(C)CCC2(O)C(C)C (stereo not given)	-0.014% [at 28 µM]
CC1CCC2C(C)(C)CC(C)(CO)C2(O)C1C(=O)O (stereo not given)	7.32%
COc1cc(/C=C/C(=O)OC[C@H]2O[C@@](CO)(O[C@H]3O[C@H](CO)[C@@H](O)[C@H](O)[C@H]3O)[C@@H](OC(=O)/C=C/c3ccc(O)c(OC)c3)[C@@H]2O)ccc1O	-5.65% [at 16.9 µM]
O=c1cc(N2CCN(c3cccc(C(F)(F)F)c3)CC2)[nH]c(=O)n1C1CCCCC1	-7.73%
C=C1C(=O)O[C@@H]2C[C@]3(C)[C@@H](CCC(C)=O)[C@@H]3C[C@H]12	-3.26%
CC1CCC2(C(=O)OC3OC(CO)C(O)C(O)C3O)CCC3(C)C(=CCC4C5(C)CCC(O)C(C)(CO)C5CCC43C)C2C1(C)O (stereo not given)	3.29% [at 16.9 µM]
C=C1CCC2C(C)(C(=O)O)CCCC2(C)C1CC/C(C)=C\CO (stereo not given)	2.95%
CC(=O)O[C@H]1CC[C@@]2(CI)C(=CC[C@@H]3[C@@H]2CC[C@]2(C)[C@@H]([C@H](C)CCCC(C)C)CC[C@@H]32)C1	-4.11% [at 11.2 µM]

SMILES	activity change, negative = inhibition
CC1CCC2C(C)(C)C(O)CCC2(C)C12Cc1c(O)cc3c(c1O2)CN=C3N (stereo not given)	-0.735%
C[C@@H]1O[C@@H](O[C@H]2[C@H](O[C@H]3[C@H](O[C@H]4CC[C@@]5(CO)C(CC[C@]6(C)C5CC=C5C7CC(C)(C)C[C@@H](O)[C@]7(C)CC[C@]56C)C4(C)C)O[C@H](C(=O)O)[C@@H](O)[C@@H]3O)OC[C@@H](O)[C@@H]2O)[C@H](O)[C@H](O)[C@H]1O (stereo not given in full)	-7.5% [at 16.9 µM]
C/C=C(\C)C(=O)OC[C@H]1O[C@@H](O[C@H]2[C@@H](O[C@H]3O[C@H](COC(=O)/C(C)=C/C)[C@@H](O)[C@H](O)[C@H]3O[C@@H]3O[C@H](COC(=O)/C(C)=C/C)[C@@H](O)[C@H](OC(=O)/C(C)=C/C)[C@H]3O)O[C@H](COC(=O)/C(C)=C/C)[C@@H](O)[C@@H]2O)[C@H](O)[C@@H](O)[C@@H]1O	1.93% [at 16.9 µM]
CN1[C@@H]2CC[C@H]1CC(NC(=O)n1c(=O)[nH]c3ccccc31)C2 (stereo not given in full)	3.46%
C=C[C@]1(C)C[C@H](O)[C@H]2C(=C)C(=O)O[C@@H]2[C@H]1C(=C)CO	0.459%
CC(=O)O[C@H]1C[C@@](O)(C(C)C)[C@@H]2[C@@H](OC(=O)c3ccc(O)cc3)CC(C)=CC[C@@]12C	-6.68% [at 28 µM]
OCC1=C[C@@H](O)[C@@H]2C=CO[C@@H](O[C@@H]3O[C@H](CO)[C@@H](O)[C@H](O)[C@H]3O)[C@H]12	5.38%
C=CC(C)(O)C(O)CC1C(C)(O)C(O)C(O)C2C(C)(C)CCCC21C (stereo not given)	0.478%
OC[C@H]1O[C@@H](OCc2ccccc2)[C@H](O[C@@H]2OC[C@@H](O)[C@H](O)[C@H]2O)[C@@H](O)[C@@H]1O	-2.91% [at 28 µM]
CCCO[C@@H]1O[C@H](CO)[C@@H](O)[C@H](O)[C@H]1O[C@@H]1OC[C@@H](O)[C@H](O)[C@H]1O	-1.59%
C/C=C(\C)C(=O)O[C@H]1[C@@H](O[C@]2(COC(=O)CC(C)C)O[C@H](COC(=O)C(C)CC)[C@@H](OC(C)=O)[C@@H]2O)O[C@H](COC(C)=O)[C@@H](O)[C@@H]1O (stereo not given in full)	7.72% [at 16.9 µM]
O=C(/C=C/c1ccc(O)cc1)OC[C@@]1(O)C=C[C@@H]2C(C(=O)O)=CO[C@@H](O[C@@H]3O[C@H](CO)[C@@H](O)[C@H](O)[C@H]3O)[C@@H]21	3.61% [at 28 µM]
COC(=O)C(Cc1ccccc1)NC(=O)c1ccccc1 (stereo not given)	2.52%
NC(N)=NC(=O)c1cnn(-c2cccc3ncccc23)c1C1CC1	-0.293%
COC(=O)c1cc(Br)cnc1N1CCC(NC2CCCCC2)C(O)C1 (stereo not given)	-9.16%
C=C1CC2OC(=O)C(COC)C2C(OC(=O)/C(C)=C\C)CC2(C)OC1=CC2=O (stereo not given)	9.1%
CC(=O)O[C@@H](CO[C@@H]1O[C@H](CO)[C@H](O)[C@H](O)[C@H]1O)[C@]1(C)C=C2CC[C@@H]3C(C)(C)[C@@H](O)CC[C@@]3(C)[C@@H]2CC1	12.2% [at 28 µM]
O=C(O)c1ccnc(-c2cc(C(=O)NCCc3ccccc3)ccn2)c1	-8.99%
COc1cc(C(=O)NC2CCN(C)CC2)ccc1Nc1ncc2c(n1)N(C1CCCC1)CC(F)(F)C(=O)N2C	-0.773%
CCCCS(=O)(=O)Nc1ncnc(OCCOc2ncc(Br)cn2)c1-c1ccc(Br)cc1	-3.95%
